About 83,000 compounds went through this panel and 20% of them were active in at least one assay; those are over-represented in the sample as a whole.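 Plates (96-well) were seeded with cells, treated with compound at one concentration, and incubated for 48 hours before percent growth was determined.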 Active and inactive are the calls of the source. Rule for the calls: active = growth percent below 10; inactive = the rest.
Each molecule was assayed on MALME-3M melanoma (assay: NCI-60 one-dose screen, 48 h (100 = growth as untreated, 0 = no growth, -100 = all killed)). Conditions: 10 µM.

| SMILES | growth |
| --- | --- |
| COc1ccc(-c2csc(NC(=O)CSc3nc(C)c(-c4ccccc4)n3Nc3ccccc3)n2)cc1 | 60.4% (inactive) |
| Cc1cccc(C)c1NC(=O)c1sc2nc3c(cc2c1N)C(=O)CCC3 | 74.7% (inactive) |
| CC(=O)CSC(C)=O | 89.6% (inactive) |
| S=C1SCC(c2ccccc2)S1 (stereo not drawn) | 118% (inactive) |
| CC(=O)N(C)c1ccc(Nc2ccc(Nc3ccc(N(C)C(C)=O)cc3)c3c2C(=O)c2ccccc2C3=O)cc1 | 113% (inactive) |
| COc1ccc(CN2CCC(N3CCCC3=O)c3cc(Cl)ccc32)cc1 (stereo not drawn) | 88.6% (inactive) |
| CN(C)c1ccc(Cc2ccc(N(C)C)cc2Cl)c(Cl)c1 | 91.9% (inactive) |
| Clc1cc2c(c(CSc3nc4ccccc4n4cccc34)c1)OCOC2 | 88.2% (inactive) |
| CC(=O)n1c(-c2ccc(Cl)c(Cl)c2)cn(-c2ccc(Cl)cc2)c1=O | 26.6% (inactive) |
| C#Cc1ccc(-n2c(/C=C/c3ccc4ccccc4n3)nc3ncccc3c2=O)cc1 | -62.9% (active) |
| CSc1nn(-c2ccccc2)c2ncnc(Oc3ccccc3)c12 | 104% (inactive) |
| COc1ccc(-c2nc(-c3nc4cc(Cl)c(F)cc4[nH]3)c3ccccn23)cc1 | 97.4% (inactive) |
| C/C(=N\Nc1nc2ccccc2s1)c1ccncn1 | 43.2% (inactive) |
| Nc1cc2c(cc1Cl)-c1ccc([N+](=O)[O-])cc1/C2=N\O | 90.7% (inactive) |
| CN(C)CCN1C(=O)c2cccc3cc(N)cc(c23)C1=O | 17.4% (inactive) |
| CCCCCCNC(=O)Oc1ccc(/C(=C(/CC)Cc2ccccc2)c2ccc(OCCN3CCCCC3)cc2)cc1 | 93.1% (inactive) |
| Nc1nc(N)c(NC(=O)CNc2ccc(C(=O)O)cc2)c(N)n1 | 112% (inactive) |
| COc1ccc(-c2nn(-c3cccc(NC(=O)c4cc(C(F)(F)F)cc(C(F)(F)F)c4)c3)cc2-c2ccncc2)cc1Cl | 42.5% (inactive) |
| O=C1/C(=C\c2ccccc2)CN(C(=O)c2ccccc2)C/C1=C\c1ccccc1 | -37.5% (active) |
| COc1ccc(/C=C2/CN(C(=O)c3ccc(C)cc3)C/C(=C\c3ccc(OC)cc3)C2=O)cc1 | 91.4% (inactive) |

| SMILES | growth |
| --- | --- |
| COc1ccc(S(=O)(=O)NCCCNc2nccc(-c3c(-c4ccc(F)cc4)nc4sccn34)n2)cc1 | 57.7% (inactive) |
| COc1ccc(-c2cc(-c3ccc(N(C)C)cc3)c(C#N)c(N3CCCC3)n2)cc1 | 122% (inactive) |
| CCOC(=O)N/N=C\C(C)=N\NC(=O)OCC | 84.5% (inactive) |
| CN(C)Cc1cn(-c2ncc(-c3ccc(C(F)(F)F)cc3)c(NC3CCCCCC3)n2)nn1 | 73.5% (inactive) |
| CC(C)=NNc1ncnc2c1ncn2C1OC(CO)C(O)C1O (stereo not drawn) | -15.8% (active) |
| O=C(Nc1cccc(-n2cc(-c3ccncc3)c(-c3ccc(O)c(Cl)c3)n2)c1)c1cc(C(F)(F)F)cc(C(F)(F)F)c1 | 70.4% (inactive) |
| CCCC(F)C(=O)O (stereo not drawn) | 103% (inactive) |
| Nc1nc(Nc2ccccc2)n[nH]1 | 98.5% (inactive) |
| COc1ccc(-n2c(SCc3cc(OC)c(OC)c(OC)c3)nc3ccc(C)cc3c2=O)cc1 | 59.7% (inactive) |
| O=C(Nc1ccc(CN2CCc3nc4cc(O)c(O)cc4cc32)cc1)c1ccc(Cl)c(Cl)c1 | 93% (inactive) |
| CCOCCOCCOCCOCCOCCOCCOCCOCCOCCO (tested in a mixture with another compound) | 0.836% (active) |
| CCCCCCc1cc(N=Nc2ccc(S(=O)(=O)Nc3cc(C)nc(C)n3)cc2)c(O)cc1O | 93.1% (inactive) |
| CCN1CCN(c2nc3ccccc3c3c(=O)c4ccccc4sc23)CC1 | 52.5% (inactive) |
| COc1ccc(-c2nn(-c3cccc(NC(=O)Nc4ccccc4)c3)cc2-c2ccncc2)cc1Cl | 17.9% (inactive) |
| C#Cc1ccc(-n2c(/C=C/c3ccc4ccccc4c3)nc3ncccc3c2=O)cc1 | 39.5% (inactive) |
| Cc1ccc(S(=O)(=O)Oc2ccc3c4c(c(=O)oc3c2)CCCCC4)cc1 | 71.9% (inactive) |
| N=C(N)c1ccc(-c2ccc(-c3cccs3)s2)cc1 | -80.1% (active) |
| COc1cc(-c2cc(/C=C/C(=O)c3ccc(N)cc3)[nH]n2)cc(OC)c1OC | 58.3% (inactive) |
| CCOC(=O)C(NC(=O)C(Cl)Cl)C(O)c1ccccc1 (stereo not drawn) | 108% (inactive) |

What follows are molecules tested on MDA-MB-231 breast in the same assay as above. Conditions: 10 µM.

| SMILES | growth |
| --- | --- |
| COc1ccc(-c2csc(NC(=O)CSc3nc(C)c(-c4ccccc4)n3Nc3ccccc3)n2)cc1 | 65.8% (inactive) |
| Cc1cccc(C)c1NC(=O)c1sc2nc3c(cc2c1N)C(=O)CCC3 | 79% (inactive) |
| CC(=O)CSC(C)=O | 99.7% (inactive) |
| S=C1SCC(c2ccccc2)S1 (stereo not drawn) | 107% (inactive) |
| CC(=O)N(C)c1ccc(Nc2ccc(Nc3ccc(N(C)C(C)=O)cc3)c3c2C(=O)c2ccccc2C3=O)cc1 | 49.3% (inactive) |
| COc1ccc(CN2CCC(N3CCCC3=O)c3cc(Cl)ccc32)cc1 (stereo not drawn) | 123% (inactive) |
| CN(C)c1ccc(Cc2ccc(N(C)C)cc2Cl)c(Cl)c1 | 109% (inactive) |
| Clc1cc2c(c(CSc3nc4ccccc4n4cccc34)c1)OCOC2 | 65.8% (inactive) |
| CC(=O)n1c(-c2ccc(Cl)c(Cl)c2)cn(-c2ccc(Cl)cc2)c1=O | 33.3% (inactive) |
| C#Cc1ccc(-n2c(/C=C/c3ccc4ccccc4n3)nc3ncccc3c2=O)cc1 | -41.2% (active) |
| CSc1nn(-c2ccccc2)c2ncnc(Oc3ccccc3)c12 | 98.3% (inactive) |
| COc1ccc(-c2nc(-c3nc4cc(Cl)c(F)cc4[nH]3)c3ccccn23)cc1 | 57.5% (inactive) |
| C/C(=N\Nc1nc2ccccc2s1)c1ccncn1 | 31.3% (inactive) |
| Nc1cc2c(cc1Cl)-c1ccc([N+](=O)[O-])cc1/C2=N\O | 105% (inactive) |
| CN(C)CCN1C(=O)c2cccc3cc(N)cc(c23)C1=O | 57% (inactive) |
| CCCCCCNC(=O)Oc1ccc(/C(=C(/CC)Cc2ccccc2)c2ccc(OCCN3CCCCC3)cc2)cc1 | 83.6% (inactive) |
| Nc1nc(N)c(NC(=O)CNc2ccc(C(=O)O)cc2)c(N)n1 | 106% (inactive) |
| COc1ccc(-c2nn(-c3cccc(NC(=O)c4cc(C(F)(F)F)cc(C(F)(F)F)c4)c3)cc2-c2ccncc2)cc1Cl | 74% (inactive) |
| O=C1/C(=C\c2ccccc2)CN(C(=O)c2ccccc2)C/C1=C\c1ccccc1 | 7.59% (active) |
| COc1ccc(/C=C2/CN(C(=O)c3ccc(C)cc3)C/C(=C\c3ccc(OC)cc3)C2=O)cc1 | 87.1% (inactive) |

| SMILES | growth |
| --- | --- |
| COc1ccc(S(=O)(=O)NCCCNc2nccc(-c3c(-c4ccc(F)cc4)nc4sccn34)n2)cc1 | 75.4% (inactive) |
| COc1ccc(-c2cc(-c3ccc(N(C)C)cc3)c(C#N)c(N3CCCC3)n2)cc1 | 64.1% (inactive) |
| CCOC(=O)N/N=C\C(C)=N\NC(=O)OCC | 111% (inactive) |
| CN(C)Cc1cn(-c2ncc(-c3ccc(C(F)(F)F)cc3)c(NC3CCCCCC3)n2)nn1 | 89.5% (inactive) |
| CC(C)=NNc1ncnc2c1ncn2C1OC(CO)C(O)C1O (stereo not drawn) | 19.3% (inactive) |
| O=C(Nc1cccc(-n2cc(-c3ccncc3)c(-c3ccc(O)c(Cl)c3)n2)c1)c1cc(C(F)(F)F)cc(C(F)(F)F)c1 | -45% (active) |
| CCCC(F)C(=O)O (stereo not drawn) | 111% (inactive) |
| Nc1nc(Nc2ccccc2)n[nH]1 | 105% (inactive) |
| COc1ccc(-n2c(SCc3cc(OC)c(OC)c(OC)c3)nc3ccc(C)cc3c2=O)cc1 | 59.8% (inactive) |
| O=C(Nc1ccc(CN2CCc3nc4cc(O)c(O)cc4cc32)cc1)c1ccc(Cl)c(Cl)c1 | 103% (inactive) |
| CCOCCOCCOCCOCCOCCOCCOCCOCCOCCO (tested in a mixture with another compound) | 10.5% (inactive) |
| CCCCCCc1cc(N=Nc2ccc(S(=O)(=O)Nc3cc(C)nc(C)n3)cc2)c(O)cc1O | 111% (inactive) |
| CCN1CCN(c2nc3ccccc3c3c(=O)c4ccccc4sc23)CC1 | -2.38% (active) |
| COc1ccc(-c2nn(-c3cccc(NC(=O)Nc4ccccc4)c3)cc2-c2ccncc2)cc1Cl | -9.47% (active) |
| C#Cc1ccc(-n2c(/C=C/c3ccc4ccccc4c3)nc3ncccc3c2=O)cc1 | 42.1% (inactive) |
| Cc1ccc(S(=O)(=O)Oc2ccc3c4c(c(=O)oc3c2)CCCCC4)cc1 | 74.5% (inactive) |
| N=C(N)c1ccc(-c2ccc(-c3cccs3)s2)cc1 | 75.8% (inactive) |
| COc1cc(-c2cc(/C=C/C(=O)c3ccc(N)cc3)[nH]n2)cc(OC)c1OC | -2.03% (active) |
| CCOC(=O)C(NC(=O)C(Cl)Cl)C(O)c1ccccc1 (stereo not drawn) | 98.3% (inactive) |

— PubChem BioAssay (NCI)
